An excerpt weighted towards active compounds, which were near 12% of everything screened.
BAZ2B inh: blocks human BAZ2B; Potency, µM (highest dose often 114 µM), inactives show top-dose activity change, negative = inhibition, actives largely listed as inhibitors; hit rate 4.4% among 360,000; AlphaScreen BAZ2B-H3K14Ac peptide displacement; Q9UIF8; also: % is scaled to controls: 0 for no effect and ±100 for the full control effect; nearly all actives have a fitted effect of over 60% in size
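Complex of BAZ2B and biotin-H3K14Ac (50 nM apiece) forms over 30 min at RT, then faces library compounds up to 110 uM for another 30 min; AlphaScreen beads added, 20 min dark incubation, luminescence read.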
Sfp inh: blocks B. subtilis Sfp PPTase activity | hit rate 3.5% among 310,000 | Potency, µM, without a hit: largest response in the series, negative = inhibition, most hits filed as inhibitors | Biochemical Sfp PPTase activity, qHTS;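 also: the enzyme is Sfp with the accession as filed and its product quenches rhodamine fluorescence; 0% = enzyme reaction without inhibitor and -100% = no enzyme wells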
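Step 1, compound plus 15 nM Sfp-PPTase, 15 min, room temperature. Step 2, add rhodamine-CoA (5 uM) and BHQ-2-YbbR (12.5 uM). Step 3, read 525/598 nm fluorescence at 0 and 30 min.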
JMJD2A Tudor: blocks the human JMJD2A Tudor domain; AlphaScreen JMJD2A-Tudor / H3K4me3 peptide binding; O75164; Potency, µM (series often up to 114 µM), without a hit: at the top dose activity change, negative = inhibition, usual class: inhibitors; hit rate 4.4% among 390,000; also: % is scaled to controls: 0 for no effect and ±100 for the full control effect; nearly all actives have a fitted effect of over 50% in size
G9a inh: G9a (human) methyltransferase inhibition; Q96KQ7; G9a H3K9 monomethylation, AlphaScreen, 2 h; Potency, µM (titrated, usually from 102 µM), for inactives: at the highest dose activity, negative = inhibition, actives largely listed as inhibitors; hit rate 8.8% among 350,000; also: % is scaled to controls: 0 for no effect and ±100 for the full control effect; nearly all actives have a fitted effect of over 75% in size
Target sequence (Q96KQ7 913-1193 limits assumed): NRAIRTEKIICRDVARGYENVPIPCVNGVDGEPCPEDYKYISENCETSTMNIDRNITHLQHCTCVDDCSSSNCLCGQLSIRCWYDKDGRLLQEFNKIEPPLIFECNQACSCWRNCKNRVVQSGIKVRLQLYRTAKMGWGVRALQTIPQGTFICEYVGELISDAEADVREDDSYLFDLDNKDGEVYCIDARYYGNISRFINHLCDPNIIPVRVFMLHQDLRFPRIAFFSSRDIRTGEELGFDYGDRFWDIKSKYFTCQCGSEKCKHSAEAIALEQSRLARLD
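G9a (20 nM) was preincubated 15 min with compound, then reacted 2 h at room temperature with 500 nM biotin-H3K9 peptide and 20 µM SAM. Monomethyl-H3K9 detected by AlphaScreen using anti-H3K9me1 antibody.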
HP1b chromo inh: inhibitors of HP1-beta chromodomain binding to methylated histone tails. P83916. AlphaScreen HP1-beta / biotin-H3K9me3 peptide binding. Potency, µM (titrated, usually from 114 µM), for inactives: top-dose activity change, negative = inhibition, hits mostly inhibitors. hit rate 0.56% among 390,000; also: nearly all actives have a fitted effect of over 70% in size
Target sequence (P83916 whole entry, looked up): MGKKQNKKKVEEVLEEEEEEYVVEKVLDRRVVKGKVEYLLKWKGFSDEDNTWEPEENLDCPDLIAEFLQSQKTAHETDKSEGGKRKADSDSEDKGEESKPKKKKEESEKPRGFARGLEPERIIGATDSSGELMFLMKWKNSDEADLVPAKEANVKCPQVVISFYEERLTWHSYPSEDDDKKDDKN
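HP1-beta protein (50 nM final) preincubated 30 min at room temperature with biotinylated H3(1-18)K9me3 peptide (50 nM) in PBS pH 7.4, 0.01% Tween-20, then compound added for 30 min. AlphaScreen streptavidin donor/nickel chelate acceptor beads (10 ug/mL final), 30 min dark, luminescence read.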
Numbers without * were called inactive; ? = inconclusive; . = not tested or not shown; [ ] = remark or other dose. Calls follow the shape of the dose curve; as a rule, active = well fitted curve in the direction sought with a large enough effect; inconclusive = small, poorly fitted or top-dose-only effect, or another doubt; inactive = no such curve, though single readings can be large; an effect the other way counts as inactive or inconclusive. Potency is read from the fitted curve at half-maximal effect.

SMILES	BAZ2B inh	Sfp inh	JMJD2A Tudor	G9a inh	HP1b chromo inh
CC1CCCC(C)N1/N=C/C=C/c1ccccc1[N+](=O)[O-] (centres undefined)	22µM*	13%	40µM*	32µM*	28µM*
Cc1ccc(S(=O)(=O)NC(Cc2ccccc2)C(=O)O)cc1C (centres undefined)	3%	11%	5%	4%	19%
CC(C)(C)OC(=O)N1CCC(NC(=O)c2[nH]cnc2C(=O)Nc2ccc(Cl)cc2)CC1	10%	.	-19%	-4%[0.501 µM]	55%
O=C(NCCCN1CCCC1=O)c1ccc2c(=O)n(Cc3ccco3)c(=S)[nH]c2c1	5%	35µM*	?	10µM*	-19%
O=C(NCCc1ccc(Cl)cc1)c1cccnc1	?	-2%	-20%	56µM*	28%
CN(C)C(=O)c1c(NC(=O)c2ccccc2F)sc2c1CCCC2	0%	.	-5%	0%[59 µM]	65%
Cc1cc(-c2csc(N)n2)c(C)n1CCC(C)C	?	50µM*	50µM*	10µM*	-31%
CCn1c(-c2cc(C3CC3)nc3ccccc23)n[nH]c1=S	-32%	-8%	50µM*	2.2µM*	21%
Cn1cccc1/C=N/n1cnnc1	79µM*	-6%	-27%	?	22%
Nc1nc(CN2CCN(c3ccccn3)CC2)nc(Nc2ccc(Cl)cc2)n1	50µM*	10%	?	50µM*	13%
Cc1ccc(C)c(-n2c(CCC(=O)O)ccc2-c2ccc(Cl)cc2)c1	40µM*	.	?	13µM*	-13%
COC(=O)c1ccccc1NC1=C/C(=N\S(=O)(=O)c2cccs2)c2ccccc2C1=O	1.4µM*	18%	4µM*	1.8µM*	7.1µM*
CC(Oc1ccccc1)C(=O)Nc1ccccc1O (centres undefined)	-4%	16%	-6%	19%	17%
O=Cc1c(OCc2ccccc2)ccc2ccccc12	-12%	-8%	61%	30%[59 µM]	43%
O=C(Nc1ccccc1)c1cccc(N2C(=O)CCC2=O)c1	10%	8%	-9%	?	40%
COc1ccc(C(C)=O)cc1COC(=O)[C@H](Cc1ccccc1)NC(=O)c1ccco1	.	.	-19%	.	26%
Fc1ccc(N=C2NN=C(c3cc(F)ccc3F)CS2)cc1	?	-9%	-28%	-11%[59 µM]	-21%
O=C(Oc1c(Cl)cc(Cl)c2cccnc12)N1CCCCC1	4%	-14%	?	-13%[12.7 µM]	17%
Cc1ccc(C)c(NC(=S)NCc2ccc3[nH]c4c(c3c2)CCCC4)c1	32µM*	-7%	50µM*	40µM*	?
CCN1CCS/C1=C/C=C/C1=[N+](CC)CCS1	-24%	4%	?	50µM*	4%
CC1(C)Oc2ccc3ccc(=O)oc3c2/C(=C/NNC(N)=S)C1=O	50µM*	-1%	?	7.1µM*	-24%
COc1ccc(C2C(C(C)=O)=C(C)N=c3s/c(=C/c4ccc5c(c4)OCO5)c(=O)n32)cc1 (centres undefined)	-39%	-23%	.	-33%[12.7 µM]	.
CCC(C)(C)c1ccc(OCCCC[n+]2cccc(C)c2)c(C(C)(C)CC)c1	-23%	32µM*	-20%	?	8%
O=C(COc1ccc(Cl)c2cccnc12)N1CCOCC1	0%	.	-12%	13%[59 µM]	43%
COCCN(C)Cc1cn(-c2ccc(F)cc2F)nc1-c1ccccc1C	19%	89µM*	-2%[11.4 µM]	.	27%
COC(=O)c1ccc(CSc2nc3c([nH]c4ccccc43)c(=O)n2-c2ccc(Cl)cc2)o1	32%	.	-6%	9%[59 µM]	50%[57 µM]
CC(=O)c1cc(-c2ccccc2)n(CCC(=O)Nc2ccc(C)cc2C)c1C	-4%	.	-5%	3%[59 µM]	15%
CCCc1ccc(OCC(=O)Nc2sc(C(=O)OCC)c(C)c2C(=O)OCC)cc1	7%	.	6%	5%[59 µM]	37%
Cc1cc(C)cc(-n2c(SCC(=O)NCc3ccc4c(c3)OCO4)nc3ccccc3c2=O)c1	6%	-5%	-4%	31%[59 µM]	40%
